Laboratory results taken from PubChem BioAssay AID488890 (Southern Research Specialized Biocontainment Screening …, 2010).
Screen size: about 320,000 compounds; about 1,300 (0.41%) were called active. Not shown: some 3% with an inconclusive outcome. No rule for the calls is given here. The list is a sample of the results. Measured potencies and affinities stand elsewhere.

Test: growth inhibition of non-replicating M. tuberculosis (AID 488890);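 also: plate controls were DMSO cells for no effect and high antibiotic wells for full effect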
Settings: Mycobacterium tuberculosis non-replicating, at 25 µM, stronger effect = higher value

SMILES | inhibition [%]
CC1=C(C(=O)c2ccccc2)C(c2ccc(N3CCOCC3)cc2)NC(=O)N1 (configuration not stated) | 13.5
COc1ccc(OC)c(S(=O)(=O)N2CCCC(C(=O)N3CCOCC3)C2)c1 (configuration not stated) | -3.68
CN1CCN(C(=S)NC(=O)/C=C/c2ccccc2Cl)CC1 | -10.3
Cc1nc(C(=O)NCC(=O)c2ccc(Cl)cc2)c(C(F)(F)F)o1 | 75
O=C(CCNC(=O)Cn1ccc2ccccc2c1=O)NCc1ccc(F)cc1Cl | -3.09
NC(=O)CCC(NS(=O)(=O)c1ccc(Cl)cc1)C(=O)NCc1ccc(Cl)cc1 (configuration not stated) | 0.33
Cc1cccc(-n2c(-c3ccc(Br)o3)n[nH]c2=S)c1 | -15
COc1cc(CNCc2ccccc2)cc(Cl)c1OC | -13.6
COc1cc(CNC2CCCC2)cc(Cl)c1OCc1ccccc1F | 78.7
COc1cc(CNC2CCCCCCC2)cc(Cl)c1OC | 9.81
CCOc1cc(CNCCc2ccc(S(N)(=O)=O)cc2)cc(Cl)c1OCc1ccccc1 | 73
OCCNCc1ccc(OCc2ccc(Cl)cc2Cl)cc1 | 61.3
CCOc1cccc(CNCCO)c1OCc1ccc(Cl)cc1Cl | 42.6
CCCCNCc1cc(Br)c(OCC(=O)NCc2ccccc2)c(OC)c1 | 68.2
COc1cc(CNC2CCCC2)cc(Br)c1OCC(=O)Nc1ccccc1C | 45.5
COc1ccc(-c2n[nH]c(=S)n2-c2ccc(C)cc2C)cc1 | -17.9
Cc1ccc(S(=O)(=O)CCc2nnc(N)s2)cc1C | 4.5
Cc1oc(-c2ccccc2F)nc1CSCC(=O)NC1CC1 | -0.31
Cc1c(CC(=O)O)c(=O)oc2c(C)c(OCc3ccccc3)ccc12 | -3.08

SMILES | inhibition [%]
CCN(CC(=O)Nc1cccc(C(C)=O)c1)S(=O)(=O)c1ccccc1 | -4.85
O=C(c1cccnc1)N1CCN(S(=O)(=O)c2ccc3ccccc3c2)CC1 | 9.44
CC(NC(=O)CN1C(=O)NC2(CCCC2)C1=O)c1ccc2ccccc2c1 (configuration not stated) | 9.54
CCN1CCC(NCCc2ccc(F)cc2)CC1 | -11.9
CN(C(=O)c1ccc2c(Cl)c3c(nc2c1)CCC3)c1ccccc1 | 32.3
Cc1ccc(N(CC(=O)Nc2c(C)n(C)n(-c3ccccc3)c2=O)S(C)(=O)=O)c(C)c1 | -0.1
O=P(O)(O)COc1ccccc1P(=O)(c1ccccc1)c1ccccc1 | -12.2
Cc1noc(C)c1COC(=O)COc1ccc(C#N)cc1 | 38.3
Cc1noc(C)c1COC(=O)COc1cccc2c1OC(C)(C)C2 | 39.2
O=C(Nc1ccc(N2CCN(C(=O)c3cccs3)CC2)c(Cl)c1)c1ccco1 | 9.48
O=C(Nc1ccc(N2CCN(C(=O)c3ccco3)CC2)cc1)c1cccs1 | 38.8
O=C(Nc1cccc(S(=O)(=O)N2CCCCCC2)c1)C1CCC1 | -14
COc1ccc(OCC(=O)NNC(=O)C(=O)Nc2ccccc2)cc1 | 75.3
CCc1ccc(NC(=O)COc2cccc(-n3cnnn3)c2)cc1 | 23.8
COC(=O)c1ccc(NC(=O)c2cccc(OC)c2)cc1 | 27.8
CCc1ccc(NC(=O)Nc2cccc(OC)c2)cc1 | 60.4
COc1ccc(NC(=O)C(=O)NNC(=O)COc2ccc(OC)cc2)cc1 | 6.66
COc1ccc(OCC(=O)NNC(=O)C(=O)Nc2ccc(C)cc2)cc1 | 7.2
CCCC(c1nnnn1Cc1ccco1)N1CCC(C(N)=O)CC1 (configuration not stated) | -17.6

SMILES | inhibition [%]
Cc1ccc(CN2CCSc3ccc(C(=O)NCc4ccccn4)cc32)cc1 | 29.8
CC(=O)Nc1cccc(NC(=O)c2cc(-c3cccnc3)nc3ccc(Cl)cc23)c1 | 14.7
CCc1ccc(N(CC(=O)NCc2ccco2)C(=O)CCC(=O)Nc2ccccn2)cc1 | -13.9
CCC(C)c1ccc(O)c(N)c1 (configuration not stated) | 1.15
CCC(C)c1ccc(O)c(NC(=O)c2cccnc2)c1 (configuration not stated) | 5.33
CC(C)CN(C(=O)COC(=O)C1=COCCO1)c1c(N)n(Cc2ccccc2)c(=O)[nH]c1=O | 0.83
O=C(CC1SC(N2CCOCC2)=NC1=O)Nc1cccc(C(F)(F)F)c1 (configuration not stated) | 9.06
COc1cccc(NC(=O)CCN2C(=O)c3ccc([N+](=O)[O-])cc3C2=O)c1 | -4.23
C=CCN1C(=O)C(CC(=O)Nc2ccccc2)S/C1=N/c1nccs1 (configuration not stated) | -1.19
Cc1cc(=O)[nH]c(N2CCCC2)n1 | -4.14
Cc1cc(C)n(-c2nnc(C)c(=O)[nH]2)n1 | 1.82
CCc1c(C)nc(SCc2cccnc2)[nH]c1=O | -9.77
Cc1nn(-c2cccc3cccnc23)c(=O)c2ccccc12 | 0.08
O=C(c1ccc(Oc2ccc([N+](=O)[O-])cc2)cc1)N1CCCCCC1 | 65.4
O=C(Cc1ccc([N+](=O)[O-])cc1)N1CCCCCC1 | 5.47
Cc1ccccc1NC(=O)c1cccc(S(=O)(=O)N2CCOCC2)c1 | -10.8
c1csc(CN2CCOCC2)c1 | -3.64
OC(C#CCN1CCCC1)c1ccccc1 (configuration not stated) | -3.04
COc1cc(C(=S)N2CCN(C(c3ccccc3)c3ccccc3)CC2)cc(OC)c1O | 12.6
